PrPC surface inh – cell surface PrPC inhibition, primary TR-FRET screen | P04156 | inhibition, % at 13.8 µM | TR-FRET read-out | actives 0.43% (n = 370,000) | AID 720596; in the data active = inhibition above about 24%; note: 0% = median of the test wells and 100% = reference compound wells
Sa ugtP lethal – growth inhibition of S. aureus ugtP deletion strain | S. aureus RN4220 ugtP deletion, OD600 growth, 16 h | growth inhibition, % (concentration not given with the values) | actives 0.54% (n = 330,000) | AID 1259309; in the data active = growth inhibition above about 68%;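 note: plate controls were untreated wells for no effect and antibiotic for full effect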
PrP 5UTR inh – inhibition of PrP 5' UTR reporter expression; actives 0.35% (n = 340,000); cell-based PrP 5' UTR mRNA reporter, plate reader; inhibition, % (no concentration beside the values); in the data active = inhibition above about 52%; note: 0 = median of the neutral control wells
CCHF vOTU inh – blocks the CCHF virus ovarian tumor domain protease; CCHFV vOTU protease, Pep-AMC fluorescence; inhibition, % at 11.5 µM; actives 0.55% (n = 370,000); AID 651958; in the data active = inhibition above about 30%; note: 0% = vehicle wells with enzyme and 100% = no enzyme wells
PfHsp40 yeast – restores yeast growth despite PfHsp40 toxicity; S. cerevisiae expressing PfHsp40, growth rescue, ATP luminescence; growth rescue, % at 12.5 µM; actives 0.68% (n = 340,000); AID 504582; in the data active = growth rescue above about 28%, passing the limit was not always enough;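 note: yeast W303a lacking pdr1 and pdr3 grown in galactose medium; growth measured after three days at 30 °C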
RN4220 kill – S. aureus RN4220 growth inhibition | actives 0.33% (n = 330,000) | OD600, 16 h | inhibition, % (no concentration beside the values); in the data active = inhibition above about 85%;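 note: plate controls were untreated cells for no effect and reference antibiotic for full effect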
PrP 5UTR single – prion 5' UTR mRNA inhibition, cherry-pick retest. shares compounds with PrP 5UTR inh. cell-based prion protein 5' UTR reporter, plate reader. inhibition, % at 2.5 µM. actives 48% (n = 1,100). AID 504592; in the data active = inhibition above about 54%
Numbers without * were called inactive; ? = inconclusive; / = not tested or not shown. Shown are actives, neighbours in structure and some others; about 2.1% of the full set was active somewhere.

SMILES | PrPC surface inh | Sa ugtP lethal | PrP 5UTR inh | CCHF vOTU inh | PfHsp40 yeast | RN4220 kill | PrP 5UTR single
CCOC(=O)C1(Cc2ccccc2)CCCCCC1=O (stereo not drawn) | -1.0 | / | 55.4* | 0.8 | -2.0 | / | 0.6
CCC(=O)Oc1ccc(C(CC)C(CC)c2ccc(OC(=O)CC)cc2)cc1 (stereo not drawn) | -6.1 | / | 58.0* | 7.9 | -0.9 | / | -12.8
CCCCCCCCCCCCN1C(CC(=O)O)c2cc(F)ccc2S1(=O)=O (stereo not drawn) | / | 21.0 | / | / | / | 6.9 | /
Cc1cc(NS(=O)(=O)c2ccc(NC(=O)CSc3nnc(-c4ccccn4)n3Cc3ccco3)cc2)nc(C)n1 | -4.4 | / | / | 0.5 | / | / | /
Cc1ccc(C(=O)Nc2cc3ccccc3oc2=O)cc1 | 4.0 | -2.2 | 86.3* | 11.4 | -1.6 | -4.4 | 86.2*
CC(C)CNC(=O)COC(=O)C1c2ccccc2Oc2ccccc21 | 7.1 | 5.2 | 76.8* | 12.3 | 1.9 | 7.3 | -5.6
COc1ccccc1C(=O)Nc1nc2ccccc2[nH]1 | -8.9 | / | 92.0* | 17.2 | 0.8 | / | 92.5*
CC1=CC2OC3CC4OC(=O)C=CC=CC(=O)OCCC(C)C(O)C(=O)OCC2(CC1O)C4(C)C31CO1 (stereo not drawn) | / | / | 93.6* | / | / | / | 97.0*
Cc1cc(NN=Cc2cccc([N+](=O)[O-])c2)nc(-n2nc(C)cc2C)n1 | / | -8.7 | / | / | / | 10.6 | /
CCCOc1ccccc1NC(=Nc1nc(C)cc(C)n1)NC(=O)Nc1ccc(Cl)cc1 | / | -9.5 | / | / | / | 8.4 | /
Cc1ccc(C(=O)NCCN2C3=NCC(C(C)C)N3CC2Cc2ccc(O)cc2)cc1Br (stereo not drawn) | / | 1.6 | / | / | / | 0.5 | /
Cc1ccc2c(c1)C(=O)c1c(C(=O)O)cccc1-2 | -11.2 | 2.0 | 78.0* | -3.4 | 2.8 | 5.9 | -4.5
CCOC(=O)c1oc2c(c1C)C(=O)CCC2 | -4.5 | -1.4 | -25.6 | -1.0 | -0.6 | 2.7 | /
COc1ccc(C=NNC(=O)Nc2cccc3nsnc23)cc1 | / | -3.0 | / | / | / | -4.7 | /
CCOc1cc(/C=C/C(=O)c2ccc3c(c2)OCCO3)ccc1OCC(=O)N(C)C | -12.0 | 3.6 | 60.4* | 7.7 | -0.3 | 0.5 | -7.0
COC(=O)C1C(O)=C(C=Nc2ccc3ccccc3c2)C(=O)CC1(C)C (stereo not drawn) | 5.0 | 1.0 | 80.4* | -1.1 | -0.4 | 5.7 | 9.1
COc1ccc(C2CC(=O)C=C(c3ccc4c(c3)sc3ccccc34)C2)cc1 (stereo not drawn) | / | 0.2 | / | / | / | -1.7 | /
O=C(O)c1[nH]c2ccc([N+](=O)[O-])cc2c1-c1ccccc1 | -5.1 | -13.8 | -1.2 | 5.3 | 1.2 | -4.3 | /
O=c1cc2c(nn1Cc1cccc(Cl)c1)-c1ccccc1CC2 | -3.5 | -6.0 | 57.3* | 12.2 | 46.5* | 2.6 | 17.0
O=Cc1cn(Cc2cccc([N+](=O)[O-])c2)c2ccccc12 | -7.8 | -9.1 | 71.2* | -3.6 | 4.3 | -1.0 | 15.8
O=C(Cn1nnc(N2CCCC2)n1)NN=Cc1ccc(Cl)cc1 | / | 2.1 | / | / | / | 1.7 | /
CC(C)Oc1cccc(C(=O)C2CCCN(C(=O)c3cncs3)C2)c1 (stereo not drawn) | 3.4 | 2.3 | -2.9 | 14.1 | 0.7 | 1.1 | /
Cc1cccc(C(=O)ON=C2CCS(=O)(=O)c3sccc32)c1 | / | 9.9 | / | / | / | 4.5 | /
CCN1C(=O)C2C(c3ccc(SC4CCCCC4)cc3)N3CCCC[C@@]3(C(=O)OC)C2C1=O (stereo partly drawn) | / | 7.0 | / | / | / | 5.7 | /
CCC1(CC)C(=O)C2=C3C(CC(C(=O)OC)=CC(C(=O)OC)C31)C1C(=O)N(CC(=O)OC)C(=O)C1C2C (stereo not drawn) | / | -6.8 | / | / | / | 3.6 | /
SMILES | PrPC surface inh | Sa ugtP lethal | PrP 5UTR inh | CCHF vOTU inh | PfHsp40 yeast | RN4220 kill | PrP 5UTR single
CCC1(OC(=O)CN)C(=O)OCc2c1cc1n(c2=O)Cc2cc3ccccc3nc2-1 (stereo not drawn) | / | 3.4 | 82.5* | / | 1.8 | 3.7 | 88.1*
O=C(OCC(=O)c1ccc[nH]1)c1ccc([N+](=O)[O-])cc1 | -14.2 | -0.2 | -8.3 | -14.4 | -1.0 | 4.1 | /
CC[n+]1c(/C=C/C=C/N(C(C)=O)c2ccccc2)sc2ccccc21 | 2.4 | / | -5.9 | 5.3 | -0.4 | / | /
Cc1ccc(C(=O)C=CNCc2ccccc2)cc1 | / | 10.4 | / | / | / | 5.1 | /
Cc1ccc(C(=O)ONc2ccc(N=NC(=O)c3ccccc3O)cc2)cc1 | 10.1 | 35.5 | / | -1.3 | -0.6 | 0.0 | /
Cc1nc(C)n(C(C)CNC(=O)c2ccco2)n1 (stereo not drawn) | -2.1 | 2.7 | 60.7* | -11.5 | -0.5 | 3.4 | 3.5
Cc1ccc(S(=O)(=O)NN=Cc2cn(C)nc2C)cc1 | / | 1.2 | / | / | / | 3.3 | /
c1ccc(-c2noc(-c3ccc4ccccc4c3)n2)nc1 | / | 3.8 | 89.0* | / | -1.4 | 7.2 | 86.7*
CCOC(=O)c1c(C)nc2ccc(Cl)cc2c1-c1ccccc1 | 6.2 | -6.9 | -15.2 | 6.5 | 2.8 | -12.4 | /
C/C(=N\Nc1ncc(Cl)cc1Cl)c1ccc(OC(F)F)cc1 | 3.5 | / | -29.5 | -3.3 | -0.9 | / | /
CC1CN(CCc2ccccc2)C(=O)C1CC(=O)NCc1ccccc1 (stereo not drawn) | / | -0.4 | / | / | / | 2.8 | /
CC(NC(=O)c1nc[nH]c1C(=O)NCC(=O)OC(C)(C)C)C(=O)OC(C)(C)C (stereo not drawn) | / | 2.2 | / | / | / | 5.0 | /
NC(=O)CC(NC(=O)Cc1cccc2ccccc12)c1ccc(NCc2ccc(F)cc2)c([N+](=O)[O-])c1 (stereo not drawn) | -7.5 | / | 74.7* | 10.3 | 1.7 | / | -27.5
O=C1CCCCC1Sc1nnc(-c2ccc3c(c2)OCO3)o1 (stereo not drawn) | 6.0 | -3.9 | 55.5* | -1.1 | 0.1 | 7.7 | ?
CC1Oc2ccccc2N(CC(=O)c2ccccc2)C1=O (stereo not drawn) | / | 3.4 | -29.9 | / | 0.9 | -0.4 | /
CCCNS(=O)(=O)c1cccc(C(=O)OCc2cc(=O)oc3cc(OC)ccc23)c1 | -7.2 | -7.6 | 57.2* | -15.8 | 0.2 | 8.6 | 69.2*
Cc1ccc(S(=O)(=O)N2[C@@H](c3ccccc3)C(C(=O)O)=CC[C@H]2c2ccc(Cl)c(Cl)c2)cc1 | 0.4 | / | -14.3 | 13.8 | 14.7 | / | /
O=C(c1ccccc1Cc1ccccc1)N1CCN(S(=O)(=O)c2ccccc2)CC1 | 2.6 | 1.4 | -6.0 | 11.9 | 1.1 | 12.6 | /
c1coc(CN(Cc2cccs2)Cc2nnnn2C2CCCCC2)c1 | 4.9 | -23.3 | -25.1 | 7.6 | 0.5 | -9.5 | /

Compound activity: PubChem BioAssay, several laboratories
